# The panel holds about 83,000 compounds, 20% with a hit somewhere; the sample as a whole holds those more often.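 Negative percent growth values reflect cell death: -40 means 40% of the cells present at the start died, and -100 means all died.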 A number with no mark means an inactive call. Activity calls are given as the source filed them. The calls were made as follows: active = growth percent below 10; inactive = the rest.
# System: HL-60(TB) leukemia
# Experiment: NCI-60 one-dose screen, 48 h (100 = growth as untreated, 0 = no growth, -100 = all killed)
# Settings: 10 µM unless noted
row,SMILES,growth
1,Ic1ccc(Nc2nc3nonc3nc2Nc2ccc(I)cc2)cc1,-50.2% (active)
2,C=C1CCC2C3(C)COC(c4ccc(OC)cc4Br)OC3CCC2(C)C1/C=C/C1=CCOC1=O (stereo not given),31.8%
3,CC(=O)OCCC/C(=C/c1cc2ccccc2c2ccccc12)[N+](=O)[O-],-52.1% (active)
4,C=C(C[C@@](O)(C(=O)Oc1ccccc1)C(=O)C1CCCCC1)c1ccccc1,112%
5,Fc1ccc(CNCCNc2ncnc3c2cnn3-c2ccccc2)cc1,83.1%
6,CN(C)CCN(C)CC(C)(C)C(=O)/C=C/c1ccc(Cl)cc1,0.343% (active)
7,O=[N+]([O-])c1ccc2c(c1)S(=O)c1cc([N+](=O)[O-])ccc1N2,109%
8,S=C=Nc1ccc2ccccc2c1,91.7%
9,Cc1cc2nc3c4cc([N+](=O)[O-])cc([N+](=O)[O-])c4n(CCN(C)C)c3nc2cc1C,98.2%
10,CCn1cc(C(=O)N/N=C/c2ccccc2)c(=O)c2cc(F)c(N3CCNC(C)C3)c(F)c21 (stereo not given),18.1%
11,C=CC(=O)NCc1cccc(Nc2ncc(Br)c(NCCCNC(=O)C3CCC3)n2)c1,-50% (active)
12,CC(C)OC(=O)Nc1cc(F)c(F)cc1F,98.6%
13,COc1cccc2c1C(=O)c1c(O)c3c(c(O)c1C2=O)C[C@@](O)(C(=O)COC(=O)c1cccnc1)C[C@@H]3OC1CC(N)C(O)C(C)O1 (stereo not given in full),-27% (active)
14,NC(=S)N/N=C/c1ccc(Cl)s1,102%
15,COc1cc(/C=C2\C(=O)N(CCCOc3cc(O)c4c(=O)cc(-c5ccccc5)oc4c3)c3ccccc32)cc(OC)c1O,47.2%
16,Cc1cc(C)c(C=O)c(C)c1,84.1%
17,COC(=O)[C@@H]1[C@H](O)[C@H](C)[C@H](O)[C@H](C)/C=C\C=C(C)C(=O)Nc2c(C)c(OC(C)=O)c3c(c2O)C(=O)C(C)=C2OCOC(=C23)C(C)=C[C@@](C)(O)[C@H](O)[C@@H](C)[C@H]1OC(C)=O,119%
18,Cn1c(=O)c2[nH]c(CC(=O)O)nc2n(C)c1=O,110%
19,CCCCCCCCCCCCCCCCOC(=O)c1c(C)[nH]c(/C=C2\N=C(c3ccc[nH]3)C=C2OC)c1C,62.2%
20,COc1cccc2c(=O)c3c(sc12)c(NCCCN)nc1ccccc13,44.2%

row,SMILES,growth
1,CNC(=O)c1cc(Oc2ccc3c(c2)sc2nc(-c4cc(C(F)(F)F)cc(C(F)(F)F)c4)cn23)ccn1,45.7%
2,CC(C)C(C#N)(C(C)C)C(C)C,109%
3,CN1CCC(CNc2cc(C3(C(=O)Nc4cc(C(=O)Nc5ccc(Cl)c(C(F)(F)F)c5)ccc4F)CC3)ncn2)CC1,-7.85% (active)
4,CNc1ccc(-c2cc(=O)oc3ccc(Cl)cc23)cc1,-13.5% (active)
5,O=C1CC(c2ccc(Cl)cc2)c2ncn(-c3cccc(Cl)c3)c2N1 (stereo not given),-4.87% (active)
6,CC(=O)Nc1nc(C)c(C(=O)N/N=C/c2cccs2)s1,130%
7,COc1cccc2c1C(=O)c1c(O)c3c(c(O)c1C2=O)C[C@](O)(C(=O)CO)C[C@H]3O[C@@H]1C[C@@H](NC(=O)CCCN(C)C2(c3ccc(F)cc3)CC3CCC2C3)[C@H](O)[C@@H](C)O1 (stereo not given in full),76%
8,COc1ccc(-c2nc3sc(-c4ccc(Cl)cc4)cn3n2)cc1,105%
9,CCCCCCCCCCCCCCCCCCOCC(COCCOCC[N+]1(CCCCCC(=O)[O-])CCCC1)Oc1ncccn1 (stereo not given),-32.2% (active)
10,CCc1nc2cc(/C=C/C(=O)NO)ccc2c(=O)n1CCc1ccc(OC)cc1,0.921% (active)
11,Nc1ncnc2c1c(-c1cccc(OCc3ccccc3)c1)cn2C1CC(CN2CCC2)C1 (stereo not given),-51.5% (active)
12,CCN(Cc1cccc(S(=O)(=O)[O-])c1)c1ccc(C(=C2C=CC(=[N+](CC)Cc3cccc(S(=O)(=O)O)c3)C=C2)c2ccccc2S(=O)(=O)O)cc1,104%
13,O=C(NCCNC(c1ccccc1)C(NCCNC(=O)c1ccccc1)c1ccccc1)c1ccccc1 (stereo not given),68.3%
14,CC/C=C\CCC/C=C1/C(=O)C=C[C@@H]1C/C=C\CCCC(=O)OC,-9.11% (active)
15,COc1ccc2[nH]cc(-c3noc(C(=O)c4cn(C)c5ccc(F)cc45)n3)c2c1,81.7%
16,CCCn1c(N)c(C(N)=O)sc1=S,94.9%
17,CCCCN(C)N=Nc1ccc(C(N)=O)cc1,73.5%
18,Cc1cc(C)cc(Nc2ccc([N+](=O)[O-])c(NCCN3CCOCC3)n2)c1,-13.9% (active)
19,CCOC(=O)N1C/C(=C/c2ccc(Cl)cc2)C(=O)/C(=C/c2ccc(Cl)cc2)C1,61.5%
20,CC(C)N1CCN(c2ccncc2S(=O)(=O)N2CCN(C)CC2)CC1,95.7%

# Reference: PubChem BioAssay (NCI)
